# Data as given in PubChem BioAssay (Tox21).
# Several values for one entry are separate records, joined by “and”; a condition that tells them apart may be missing. Equal entries are not always repeated. Where a structure was tested more than once in an assay, its records may differ in their call. Activity calls are given as the source filed them. Entries that show only a call come without a potency. Unless noted, calls follow the shape of the dose curve; as a rule, active = well fitted curve in the direction sought with a large enough effect in the repeat runs; inconclusive = weak or mixed curves; inactive = no such curve, though single readings can be large; an effect the other way counts as inactive or inconclusive.
# Legend:
# [1] = qHTS assay to identify small molecule antagonists of the thyroid receptor (TR) signaling pathway - cell viability counter screen (AID 743064); conditions: GH3.TRE-Luc viability, CellTiter-Fluor, 24 h; series mostly up to 70.3 µM; also: nearly all actives have a fitted effect of over 50% in size; also: potency is read from the fitted curve at half-maximal effect
# In short: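 In rat pituitary GH3.TRE-Luc reporter cells co-exposed to compound and 1 nM T3 for 23.5 h, cytotoxicity was assessed with CellTiter-Fluor in the same wells, read by fluorescence.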
# [2] = tested on: thyroid hormone receptor (rat, GH3 cells); experiment: qHTS assay to identify small molecule agonists of the thyroid receptor (TR) signaling pathway (AID 743066; calls by dose curve); conditions: GH3.TRE-Luc cells, TR agonist luciferase, 24 h; series mostly up to 83.9 µM
# [3] = target: Estrogen receptor (Homo sapiens) (UniProt P03372); experiment: qHTS assay to identify small molecule antagonists of the estrogen receptor alpha (ER-alpha) signaling pathway (AID 743069; active = well fitted curve in the direction sought with a large enough effect in the signal ratio in the repeat runs, not every such curve was filed as active; inconclusive = weak or mixed curves, or effect the other way; inactive = no such curve, though single readings can be large or run the other way; the % refers to the signal ratio; also: potency is read from the fitted curve at half-maximal effect); conditions: HEK293 ER-alpha-UAS-bla, beta-lactamase ratio, antagonist mode; series mostly up to 69.4 µM
# Chain of Estrogen receptor (Homo sapiens) (P03372 whole entry, looked up): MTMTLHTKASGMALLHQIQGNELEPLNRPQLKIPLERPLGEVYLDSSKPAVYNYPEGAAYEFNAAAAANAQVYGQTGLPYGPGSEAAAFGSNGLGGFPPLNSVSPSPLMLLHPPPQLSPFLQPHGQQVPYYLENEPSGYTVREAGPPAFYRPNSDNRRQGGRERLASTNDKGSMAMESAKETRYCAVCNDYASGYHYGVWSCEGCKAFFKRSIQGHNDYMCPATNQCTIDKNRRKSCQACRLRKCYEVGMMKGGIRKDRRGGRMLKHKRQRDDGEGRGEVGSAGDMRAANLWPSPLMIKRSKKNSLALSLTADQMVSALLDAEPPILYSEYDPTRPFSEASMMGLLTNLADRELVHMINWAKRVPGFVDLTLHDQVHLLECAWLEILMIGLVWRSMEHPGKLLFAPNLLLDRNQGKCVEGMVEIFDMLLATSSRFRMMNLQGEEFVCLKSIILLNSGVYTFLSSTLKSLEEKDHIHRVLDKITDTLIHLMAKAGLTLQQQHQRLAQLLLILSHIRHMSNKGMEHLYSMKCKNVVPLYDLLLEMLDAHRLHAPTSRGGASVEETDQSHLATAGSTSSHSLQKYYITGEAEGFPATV
# In short: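 Reporter cells (ER-alpha-bla, HEK293 background) are conditioned overnight in stripped-serum medium (2% charcoal-stripped FBS). Compound and 17beta-estradiol exposure runs 18 hr at 37C, 5% CO2.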
# [4] = qHTS assay to identify small molecule antagonists of the estrogen receptor alpha (ER-alpha) signaling pathway - cell viability counter screen (AID 743074; calls by dose curve;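 also: HEK293 cells carrying ER-alpha-UAS-bla reporter stimulated with 17beta-estradiol; nearly all actives have a fitted effect of over 45% in size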; also: potency is read from the fitted curve at half-maximal effect); conditions: ERalpha-bla HEK293 viability, CellTiter-Glo luminescence, 18 h; series mostly up to 69.4 µM
# [5] = target: Estrogen receptor (Homo sapiens) (UniProt P03372); experiment: qHTS assay to identify small molecule agonists of the estrogen receptor alpha (ER-alpha) signaling pathway (AID 743075; calls by dose curve;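 also: HEK293 GripTite cells with ER-alpha and UAS-driven beta-lactamase reporter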; also: potency is read from the fitted curve at half-maximal effect); conditions: HEK293 ER-alpha-UAS-bla, beta-lactamase FRET ratio, 18 h; series mostly up to 70.1 µM
# [6] = target: Estrogen receptor (Homo sapiens) (UniProt P03372); experiment: qHTS assay to identify small molecule agonists of the estrogen receptor alpha (ER-alpha) signaling pathway using the BG1 cell line (AID 743079); conditions: BG1Luc4E2 cells, ERE-luciferase agonist, 22 h; activation: at 70.3 µM (top of the series); also: nearly all actives have a fitted effect of over 20% in size; also: potency is read from the fitted curve at half-maximal effect
# [7] = qHTS assay to identify small molecule antagonists of the estrogen receptor alpha (ER-alpha) signaling pathway using the BG1 cell line - cell viability counter screen (AID 743081); conditions: BG1Luc4E2 viability, CellTiter-Fluor, 22 h; series mostly up to 70.3 µM;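 also: compound given together with 17beta-estradiol as the ER stimulus; nearly all actives have a fitted effect of over 45% in size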; also: potency is read from the fitted curve at half-maximal effect
# [8] = qHTS assay to identify small molecule antagonists of the thyroid receptor (TR) signaling pathway (AID 743065); conditions: GH3.TRE-Luc, T3-stimulated luciferase inhibition, 23.5 h; series mostly up to 70.3 µM; also: nearly all actives have a fitted effect of over 55% in size; also: potency is read from the fitted curve at half-maximal effect
# In short: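 GH3.TRE-Luc rat pituitary cells (two TREs driving luciferase) were dosed with compound, then stimulated with 1 nM T3 (final) for 23.5 h at 37 C. ONE-Glo luminescence was the read-out, with CellTiter-Fluor fluorescence as the cytotoxicity counter-screen.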
# [9] = qHTS assay to identify small molecule antagonists of the estrogen receptor alpha (ER-alpha) signaling pathway using the BG1 cell line (AID 743080; calls by dose curve;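 also: BG1 cells stimulated with 17beta-estradiol alongside compound; nearly all actives have a fitted effect of over 25% in size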; also: potency is read from the fitted curve at half-maximal effect); conditions: BG1Luc4E2 ERE-luciferase antagonist mode, luminescence; series mostly up to 70.3 µM
# In short: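 Quantitative HTS on the Tox21 10K library: BG1 cells with endogenous ER-alpha and ERE-luciferase reporter, 17beta-estradiol stimulation, 21.5 h compound exposure, luminescence endpoint with parallel fluorescence cytotoxicity counter-read.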
# [10] = target: Aromatase (Homo sapiens) (UniProt P11511); experiment: qHTS assay to identify aromatase inhibitors (AID 743083); conditions: MCF-7 aro ERE, testosterone-driven ERE luciferase, 24 h; series mostly up to 70.3 µM; also: nearly all actives have a fitted effect of over 55% in size; also: potency is read from the fitted curve at half-maximal effect
# Chain of Aromatase (Homo sapiens) (P11511 whole entry, looked up): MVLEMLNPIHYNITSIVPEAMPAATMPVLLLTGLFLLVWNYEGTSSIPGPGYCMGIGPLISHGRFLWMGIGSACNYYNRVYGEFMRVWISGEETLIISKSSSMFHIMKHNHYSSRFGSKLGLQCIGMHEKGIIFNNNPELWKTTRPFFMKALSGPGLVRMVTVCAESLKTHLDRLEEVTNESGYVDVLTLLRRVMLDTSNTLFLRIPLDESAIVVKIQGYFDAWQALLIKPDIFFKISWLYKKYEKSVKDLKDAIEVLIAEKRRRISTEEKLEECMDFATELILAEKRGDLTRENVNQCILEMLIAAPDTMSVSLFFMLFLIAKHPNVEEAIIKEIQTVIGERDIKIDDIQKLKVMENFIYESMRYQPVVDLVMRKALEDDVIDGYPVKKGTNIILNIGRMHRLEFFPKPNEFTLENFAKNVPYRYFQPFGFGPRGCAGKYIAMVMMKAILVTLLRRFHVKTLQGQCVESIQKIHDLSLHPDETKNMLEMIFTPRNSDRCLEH
SMILES,Potency [1],Potency [2],Potency [3],Potency [4],Potency [5],Potency [6],Potency [7],Potency [8],Potency [9],Potency [10]
CCN(CC)C(=S)S,1.19 µM (active),inactive,inactive,inactive,inactive,inactive,inactive,,,
COC(=O)N(OC)c1ccccc1COc1ccn(-c2ccc(Cl)cc2)n1,61.1 µM (active),,,,0.275 µM [inconclusive] (active),,,0.137 µM (active),0.77 µM (active),61.1 µM (active)
CC(=O)[O-].CC(=O)[O-].CC(=O)[O-].[Cr+3],54.3 µM (active),inactive,,inactive,,,inactive,,,
CCn1cc[n+](C)c1 (tested in a mixture with another compound),inactive,inactive,,inactive,,,inactive,,,
CO/N=C(\C(=O)OC)c1ccccc1CO/N=C(\C)c1cccc(C(F)(F)F)c1,34.4 µM (active),inactive,,,,,,0.969 µM (active),,61.1 µM (active)
O=c1c2ccccc2c(=O)c2c1cc(Cl)c1[nH]c3c([nH]c12)c(Cl)cc1c(=O)c2ccccc2c(=O)c13,inactive,inactive,inactive,inactive,inactive,inactive,inactive,,inactive,inactive
COP(=O)(OC)Oc1ccc([N+](=O)[O-])cc1,inactive,inactive,,,inactive,inactive,inactive,inactive,inactive,34.4 µM (active)
Cc1ccccc1OP(=O)(Oc1ccccc1C)Oc1ccccc1C,54.7 µM (active),,,,inactive,3.87 µM (active),inactive,54.7 µM (active),inactive,
CN1CCc2cc(Cl)c(O)cc2[C@H]2c3ccccc3CC[C@@H]21,13.3 µM (active),,,inactive,inactive,inactive,,13.3 µM (active),,inactive
Nc1ccc(N=Nc2ccccc2)cc1,56.1 µM (active),inactive,,,inactive,14.1 µM (active),43.3 µM (active),inactive,,inactive
Oc1cc(Cl)c(Cl)c(Cl)c1Cl,29.9 µM (active),inactive,,,inactive,,inactive,15 µM (active),,
CC(=O)O.CC(=O)O.CC(=O)O.CC(=O)O.CC(=O)O.CC(=O)O.CC(=O)O.O.O.[Cr].[Cr].[Cr],inactive,inactive,,inactive,,,inactive,,,inactive
ClC1=C(Cl)[C@]2(Cl)[C@H]3[C@H]([C@@H]4C=C[C@H]3C4)[C@@]1(Cl)C2(Cl)Cl,68.5 µM (active) and 61.1 µM (active),,inactive,inactive,inactive,inactive,inactive,54.5 µM (active),inactive,inactive
CCCCN(CCCC)C(=S)S,,inactive,inactive,inactive,inactive,inactive,inactive,inactive,inactive,inactive
CCCCCCCCCCCCCCn1cc[n+](C)c1,,inactive,7.78 µM [inconclusive] (active) and 1.22 µM [inconclusive] (active) and inactive,48.5 µM (active) and inactive,inactive,inactive,30.7 µM (active) and 24.1 µM (active),1.09 µM (active) and 3.81 µM (active),1.37 µM (active) and 4.8 µM (active) and inactive,2.44 µM (active) and 5.39 µM (active) and inactive
ClCBr,,inactive,inactive,inactive,inactive,,inactive,inactive,inactive,inactive
CC[C@H](C)[C@H]1O[C@]2(C=C[C@@H]1C)C[C@@H]1C[C@@H](C/C=C(\C)[C@@H](O[C@H]3C[C@H](OC)[C@@H](O[C@H]4C[C@H](OC)[C@@H](NC)[C@H](C)O4)[C@H](C)O3)[C@@H](C)/C=C/C=C3\CO[C@@H]4[C@H](O)C(C)=C[C@@H](C(=O)O1)[C@]34O)O2,1.22 µM (active),,30.9 µM [cytotoxic] (active),13.8 µM (active),,,30.6 µM (active),,,4.86 µM (active)
COc1c2c(cc3c1OCO3)CCN(C)C2,,inactive,inactive,inactive,inactive,inactive,,inactive,inactive,inactive
c1ccc(N=NNc2ccccc2)cc1,,inactive,21.9 µM [inhibitor] (active),inactive,inactive,14.2 µM (active) and 54.5 µM (active),,inactive,68.6 µM (active),inactive
O=C(Cl)c1ccccc1F,,inactive,inactive,inactive,inactive,inactive,inactive,inactive,inactive,inactive
CCOP(=S)(OCC)Oc1cc(C)nc(N(CC)CC)n1,inactive,inactive,,,inactive,,inactive,,34.4 µM (active),
